We go through eleven compounds from PubChem BioAssay (EPA / NIEHS).

Records with an inconclusive call do not appear. More than one record can exist for a structure, and the calls need not agree. Active and inactive are the calls of the source. How the source made its calls, unless noted: active means hit-call score of the fitted dose curve at least 0.9, where 1 is the maximum; inconclusive means response in the unintended direction; inactive means score below 0.9.

The target of assay [1] is Agonist Androgen Response Element (ARE), AR (gene 367) (UniProt P10275). Nature of the assay: OT_AR_ARELUC_AG_1440: Odyssey Thera (OT) 24-hour CHO-K1 Luciferase Assay for Agonist Androgen Response Element (ARE) (AID 2283379). The method, boiled down: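 Agonist mode, 24 h exposure in CHO-K1 ARE-luciferase cells; values reflect luminescence induction over vehicle.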
The target in assay [2] is Estrogen receptor beta (Homo sapiens) (UniProt Q92731). Nature of the assay: OT_ER_ERbERb_1440: Odyssey Thera (OT) 24-hour HEK293T Protein-Complementation Assay for Estrogen Receptor-beta/-beta Homodimer (AID 2283380).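 Further: fluorescence gain from ER beta LBD homodimer complementation read by laser scanning cytometry; scored as signal increase over DMSO baseline for both agonists and antagonists.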 A digest of the protocol: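 Fluorescence increase, nuclear for agonists or whole-cell for antagonists, relative to DMSO vehicle, quantified by laser scanning cytometer after fixation and Draq5 staining. Readout from 24 h treatment of HEK293T cells carrying complementation-paired ER beta LBD (aa 310-547).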

The target in assay [3] is Retinoic acid receptor RXR-alpha (Homo sapiens) (UniProt P19793). Nature of the assay: OT_NURR1_NURR1RXRa_1440: Odyssey Thera (OT) 24-hour HEK293T Protein Complementation Assay for Nurr1/retinoid X receptor (RXR) (AID 2283386). The method, boiled down:
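HEK293T cells were dosed with compound and read 24 h later by fluorescence intensity in a protein-fragment complementation format, where Nurr1–RXRα interaction reconstitutes a split reporter. Activity was fitted as gain of signal relative to DMSO baseline.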

In assay [4] the target is Peroxisome proliferator-activated receptor gamma (Homo sapiens) (UniProt P37231). Nature of the assay: OT_PPARg_PPARgSRC1_0480: Odyssey Thera (OT) 8-hour Protein-Complementation Assay for Peroxisome Proliferator-activated Receptor Gamma / SRC-1 Co-activator (AID 2283387). A digest of the protocol:
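Split-YFP (IFP1/IFP2) PPARg/SRC-1 reporter, HEK293T, 37 °C, 5% CO2; 8 h compound; formaldehyde fix + Draq5; high-content imaging, N/C ratio, ≥350 cells/image, positive direction vs DMSO.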

Assay [5] has the same target. Nature of the assay: OT_PPARg_PPARgSRC1_1440: Odyssey Thera (OT) 24-hour Protein-Complementation Assay for Peroxisome Proliferator-activated Receptor Gamma/ SRC-1 Co-activator (AID 2283388). The method, boiled down:
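HEK293T cells transiently transfected with PPARg and SRC-1 fused via (Gly4Ser)2 linker to split Venus YFP fragments (IFP1/IFP2) were dosed 24 h; fixed, Draq5-stained, imaged at 488/635 nm; nuclear/cytoplasmic fluorescence ratio scored versus DMSO baseline, gain-of-signal.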

The target of assay [6] is human Dopamine Transporter (DAT), SLC6A3 (gene 6531) (UniProt Q01959). Nature of the assay: NVS_TR_hDAT: NovaScreen (NVS) Transporter Assay for human Dopamine Transporter (DAT) (AID 2283374).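 Further: activity means loss of bound radioligand signal relative to DMSO.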 A digest of the protocol:
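Test chemicals were first screened in duplicate at 25 uM, with actives retested as concentration series. Displacement of a specific radioligand from cell-free human dopamine transporter was measured after 1 h by filtration and scintillation counting.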

Assay [7] concerns the target Norway rat Vesicular Monoamine Transporter (VMAT2), neurotransmitter transporter, Slc18a2 (gene 25549) (UniProt Q01827). Nature of the assay: NVS_TR_rVMAT2: NovaScreen (NVS) Transporter Assay for Norway rat Vesicular Monoamine Transporter (VMAT2), neurotransmitter transporter (AID 2283376).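 Further: actives lower the bound radioligand signal below the DMSO level.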 A digest of the protocol: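 Tissue: rat forebrain extract. Format: competitive radioligand binding, cell-free. Timepoint: 1 h. Readout: filter radiodetection/scintillation. Screen: 25 uM in duplicate, then concentration series for actives. Baseline: DMSO.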

Assay [8] deals with human Norepinephrine Transporter (NET), SLC6A2 (gene 6530) (UniProt P23975). Nature of the assay: NVS_TR_hNET: NovaScreen (NVS) Transporter Assay for human Norepinephrine Transporter (NET) (AID 2283377).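 Further: cell-free membrane protein extracted from CHO cells expressing human NET; displacement of radioligand from human NET seen as loss of scintillation signal.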 The method, boiled down:
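Scintillation counts of filter-retained radioligand served as the readout, taken 1 h post-dosing in a cell-free CHO-derived system. Test chemicals ran first at 25 uM in duplicate; confirmed hits were retested across concentrations.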

Assay [9] deals with Bile acid receptor (Homo sapiens) (UniProt Q96RI1). Nature of the assay: OT_FXR_FXRSRC1_0480: Odyssey Thera (OT) 8-hour HEK293T Protein-Complementation Assay for Farnesoid X receptor/SRC-1 Co-activator (AID 2283383). A digest of the protocol: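 HEK293T cells expressing FXR and SRC-1 fused to reporter fragments were dosed with compound for 8 h; fluorescence from the reconstituted reporter marked co-activator recruitment. Gain of signal was fitted against the DMSO baseline.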

The target is the same in assay [10]. Nature of the assay: OT_FXR_FXRSRC1_1440: Odyssey Thera (OT) 24-hour HEK293T Protein-Complementation Assay for Farnesoid X receptor/SRC-1 Co-activator (AID 2283384). The method, boiled down: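 HEK293T cells were dosed with compound and read 24 h later by fluorescence intensity from protein-fragment complementation reporting FXR/SRC-1 co-activator interaction. Gain of signal was fitted relative to DMSO negative control as baseline.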

Assay [11] deals with Retinoic acid receptor RXR-alpha (Homo sapiens) (UniProt P19793). Nature of the assay: OT_NURR1_NURR1RXRa_0480: Odyssey Thera (OT) 8-hour HEK293T Protein Complementation Assay for Nurr1/retinoid X receptor (RXR) (AID 2283385). A digest of the protocol:
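HEK293T cells expressing Nurr1 and RXRα fused to reporter fragments were dosed with compound for 8 hours. Complex formation was read as fluorescence intensity and analysed as gain of signal against DMSO as baseline.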

Assay [12] in a line: CEETOX_H295R_OHPREG: CeeTox H295R High-throughput Steroidogenesis Assay for OH-Pregnenolone (OHPREG) (AID 2283434; active means hit-call score of the fitted dose curve at least 0.9, where 1 is the maximum; inactive means score below 0.9). The conditions noted are these: actives raise or lower the signal. The method, boiled down: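 Hormone levels in spent medium were measured by tandem mass spectrometry following liquid-liquid extraction. Cells (H295R) had been forskolin-stimulated (10 uM, 48 h) before a 48 h chemical exposure at 0.1% DMSO, with activity fitted in both directions against DMSO.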

Assay [13] can be described thus: CEETOX_H295R_OHPROG: CeeTox H295R High-throughput Steroidogenesis Assay for OH-Progesterone (OHPROG) (AID 2283435; active means hit-call score of the fitted dose curve at least 0.9, where 1 is the maximum; inactive means score below 0.9). The conditions noted are these: actives raise or lower the signal. The method, boiled down:
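H295R human adrenal cells were prestimulated 48 h with 10 uM forskolin, then exposed 48 h to test chemical (0.1% DMSO final). 17alpha-hydroxyprogesterone in medium was measured by HPLC-MS/MS after MTBE extraction; bidirectional fitting vs DMSO.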

Assay [14] addresses Estrogen receptor (Homo sapiens) (UniProt P03372). Nature of the assay: OT_ERa_GFPERaERE_0480: Odyssey Thera (OT) 8-hour HeLa Transcription Induction Assay for Estrogen Receptor (AID 2283381; active means hit-call score of the fitted dose curve at least 0.9, where 1 is the maximum; inactive means score below 0.9). The method, boiled down: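 HeLa cells dosed with compound and imaged by fluorescence microscopy at 8 h; GFP induction from an ERE reporter quantified by high-content image analysis and fitted as gain of signal against DMSO baseline.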

For assay [15] the target is unchanged. Nature of the assay: OT_ERa_GFPERaERE_0120: Odyssey Thera (OT) 2-hour HeLa Transcription Induction Assay for Estrogen Receptor (AID 2283382). The method, boiled down:
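HeLa cells were dosed with test chemical and read 2 hours later for GFP-ERα/ERE-linked fluorescent protein induction by fluorescence microscopy. Gain-of-signal was fitted relative to DMSO baseline, quantified by high content image analysis.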

The target in assay [16] is rat Serotonin Transporter (SERT), Slc6a4 (gene 25553) (UniProt P31652). Nature of the assay: NVS_TR_rSERT: NovaScreen (NVS) Transporter Assay for rat Serotonin Transporter (SERT) (AID 2283375). The method, boiled down:
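Rat forebrain membranes were incubated with test chemical for 1 hour; radioligand binding to SERT was measured by filter-based scintillation counting. Primary screen ran in duplicate at 25 uM, with actives followed up in concentration series; DMSO served as negative control.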

A short description of assay [17]: CEETOX_H295R_11DCORT: CeeTox H295R High-throughput Steroidogenesis Assay for 11-Deoxycortisol (11DCORT) (AID 2283432; active means hit-call score of the fitted dose curve at least 0.9, where 1 is the maximum; inactive means score below 0.9;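 further: 11-deoxycortisol secreted into the medium measured by LC-MS/MS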). The conditions noted are these: actives raise or lower the signal. The method, boiled down:
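Steroidogenesis in human H295R cells: 48 h chemical exposure after forskolin priming, 11-deoxycortisol measured by LC-MS/MS.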

Assay [18] can be described thus: CEETOX_H295R_CORTIC: CeeTox H295R High-throughput Steroidogenesis Assay for Corticosterone (CORTIC) (AID 2283437; active means hit-call score of the fitted dose curve at least 0.9, where 1 is the maximum; inactive means score below 0.9;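 further: corticosterone secreted into medium quantified by mass spectrometry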). The conditions noted are these: actives raise or lower the signal. The method, boiled down:
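Corticosterone secreted into medium is measured by reverse-phase HPLC with tandem MS following liquid-liquid extraction. Cells are forskolin-stimulated (10 uM, 48 h) before 48 h test exposure; activity fitted in both directions against DMSO.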

Sequence of Estrogen receptor (Homo sapiens) (P03372 whole entry, looked up): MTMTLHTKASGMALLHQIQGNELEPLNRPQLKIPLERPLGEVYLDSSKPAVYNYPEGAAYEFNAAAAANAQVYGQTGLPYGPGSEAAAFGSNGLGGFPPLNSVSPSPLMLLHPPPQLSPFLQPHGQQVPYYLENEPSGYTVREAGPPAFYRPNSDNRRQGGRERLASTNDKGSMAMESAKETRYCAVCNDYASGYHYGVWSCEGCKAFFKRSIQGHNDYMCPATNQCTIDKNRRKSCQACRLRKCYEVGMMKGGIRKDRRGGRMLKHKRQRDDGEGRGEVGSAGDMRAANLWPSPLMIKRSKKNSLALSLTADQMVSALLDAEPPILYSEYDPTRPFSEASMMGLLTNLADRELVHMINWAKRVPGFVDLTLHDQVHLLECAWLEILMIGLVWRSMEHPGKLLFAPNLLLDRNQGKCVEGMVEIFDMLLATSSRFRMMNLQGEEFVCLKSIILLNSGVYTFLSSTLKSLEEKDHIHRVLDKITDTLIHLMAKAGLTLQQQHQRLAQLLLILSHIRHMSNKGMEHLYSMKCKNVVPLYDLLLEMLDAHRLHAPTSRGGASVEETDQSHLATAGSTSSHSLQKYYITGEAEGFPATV
Sequence of Peroxisome proliferator-activated receptor gamma (Homo sapiens) (P37231 whole entry, looked up): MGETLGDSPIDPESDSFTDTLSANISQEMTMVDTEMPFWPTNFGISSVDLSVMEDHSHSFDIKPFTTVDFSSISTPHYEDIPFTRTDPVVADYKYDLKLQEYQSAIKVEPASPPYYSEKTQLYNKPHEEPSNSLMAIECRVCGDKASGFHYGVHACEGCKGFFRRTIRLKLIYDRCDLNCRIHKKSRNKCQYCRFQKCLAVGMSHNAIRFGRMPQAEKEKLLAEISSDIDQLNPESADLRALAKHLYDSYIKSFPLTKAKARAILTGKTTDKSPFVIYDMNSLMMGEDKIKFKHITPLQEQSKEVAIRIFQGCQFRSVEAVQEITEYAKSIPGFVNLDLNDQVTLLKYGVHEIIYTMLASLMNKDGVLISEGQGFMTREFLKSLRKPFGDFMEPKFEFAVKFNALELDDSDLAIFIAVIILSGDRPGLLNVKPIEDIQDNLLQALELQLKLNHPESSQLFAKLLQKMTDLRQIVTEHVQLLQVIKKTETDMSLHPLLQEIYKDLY
Sequence of Retinoic acid receptor RXR-alpha (Homo sapiens) (P19793 whole entry, looked up, the tested form may be a part): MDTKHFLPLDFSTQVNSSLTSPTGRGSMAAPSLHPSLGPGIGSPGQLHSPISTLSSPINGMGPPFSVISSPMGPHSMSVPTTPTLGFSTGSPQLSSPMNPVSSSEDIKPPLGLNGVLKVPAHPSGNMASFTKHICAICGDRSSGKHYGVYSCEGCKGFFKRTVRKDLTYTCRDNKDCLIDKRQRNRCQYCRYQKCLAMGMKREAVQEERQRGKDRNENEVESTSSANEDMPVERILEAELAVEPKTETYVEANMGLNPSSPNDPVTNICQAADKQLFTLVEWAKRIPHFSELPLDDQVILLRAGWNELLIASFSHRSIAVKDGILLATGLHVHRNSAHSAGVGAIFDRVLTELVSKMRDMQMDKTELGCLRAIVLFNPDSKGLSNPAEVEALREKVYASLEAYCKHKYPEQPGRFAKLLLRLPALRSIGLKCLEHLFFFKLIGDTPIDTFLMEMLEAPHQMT
Sequence of Bile acid receptor (Homo sapiens) (Q96RI1 whole entry, looked up, the tested form may be a part): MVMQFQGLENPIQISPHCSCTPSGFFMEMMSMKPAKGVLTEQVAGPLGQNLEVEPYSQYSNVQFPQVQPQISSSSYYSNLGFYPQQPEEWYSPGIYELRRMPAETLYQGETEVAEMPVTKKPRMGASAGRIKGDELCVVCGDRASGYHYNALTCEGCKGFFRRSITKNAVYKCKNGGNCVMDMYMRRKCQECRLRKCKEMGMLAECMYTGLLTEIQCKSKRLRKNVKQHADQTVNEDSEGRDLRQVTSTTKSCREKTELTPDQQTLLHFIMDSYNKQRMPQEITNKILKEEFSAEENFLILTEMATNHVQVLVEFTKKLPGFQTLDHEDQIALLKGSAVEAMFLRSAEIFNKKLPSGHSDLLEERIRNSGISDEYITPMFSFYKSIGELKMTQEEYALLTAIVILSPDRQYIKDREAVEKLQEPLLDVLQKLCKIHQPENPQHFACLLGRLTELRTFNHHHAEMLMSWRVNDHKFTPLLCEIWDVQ
Sequence of Agonist Androgen Response Element (ARE), AR (gene 367) (P10275 whole entry, looked up, the tested form may be a part): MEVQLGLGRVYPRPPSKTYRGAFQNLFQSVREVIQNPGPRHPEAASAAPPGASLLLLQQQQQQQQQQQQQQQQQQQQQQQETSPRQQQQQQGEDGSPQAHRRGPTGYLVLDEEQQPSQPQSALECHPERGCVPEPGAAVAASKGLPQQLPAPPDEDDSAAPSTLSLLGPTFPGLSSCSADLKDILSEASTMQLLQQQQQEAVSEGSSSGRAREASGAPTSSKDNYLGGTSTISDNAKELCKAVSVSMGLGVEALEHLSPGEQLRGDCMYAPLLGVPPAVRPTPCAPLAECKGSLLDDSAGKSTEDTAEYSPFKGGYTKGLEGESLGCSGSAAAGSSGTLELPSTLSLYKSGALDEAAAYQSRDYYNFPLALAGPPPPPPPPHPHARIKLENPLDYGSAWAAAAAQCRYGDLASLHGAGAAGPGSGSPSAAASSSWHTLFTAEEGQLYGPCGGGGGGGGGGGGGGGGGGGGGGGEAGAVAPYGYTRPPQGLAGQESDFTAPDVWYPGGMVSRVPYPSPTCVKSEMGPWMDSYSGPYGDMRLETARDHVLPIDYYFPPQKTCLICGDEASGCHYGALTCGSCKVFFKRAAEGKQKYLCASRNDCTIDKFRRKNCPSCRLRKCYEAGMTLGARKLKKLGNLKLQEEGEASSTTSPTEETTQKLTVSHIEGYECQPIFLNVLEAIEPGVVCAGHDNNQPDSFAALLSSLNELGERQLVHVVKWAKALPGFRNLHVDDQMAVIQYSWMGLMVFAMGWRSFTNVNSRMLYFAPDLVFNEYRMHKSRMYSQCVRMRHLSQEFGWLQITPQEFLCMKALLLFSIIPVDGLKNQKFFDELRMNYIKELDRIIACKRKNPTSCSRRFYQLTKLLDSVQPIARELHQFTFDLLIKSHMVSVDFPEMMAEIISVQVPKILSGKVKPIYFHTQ
Sequence of Estrogen receptor beta (Homo sapiens) (Q92731 whole entry, looked up, the tested form may be a part): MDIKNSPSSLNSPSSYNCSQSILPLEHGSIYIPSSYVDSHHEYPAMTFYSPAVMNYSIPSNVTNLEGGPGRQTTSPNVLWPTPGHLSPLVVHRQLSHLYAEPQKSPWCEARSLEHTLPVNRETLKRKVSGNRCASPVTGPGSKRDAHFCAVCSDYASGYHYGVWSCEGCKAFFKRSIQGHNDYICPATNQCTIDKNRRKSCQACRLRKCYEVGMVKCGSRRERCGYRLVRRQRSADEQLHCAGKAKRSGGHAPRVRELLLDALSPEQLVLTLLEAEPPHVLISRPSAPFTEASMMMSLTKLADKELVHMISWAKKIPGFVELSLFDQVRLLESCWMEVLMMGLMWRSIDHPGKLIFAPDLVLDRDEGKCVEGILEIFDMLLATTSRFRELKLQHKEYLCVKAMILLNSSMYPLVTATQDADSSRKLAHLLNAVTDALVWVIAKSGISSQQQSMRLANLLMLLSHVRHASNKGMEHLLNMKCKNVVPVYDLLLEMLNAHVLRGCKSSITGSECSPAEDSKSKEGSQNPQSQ
Sequence of Norway rat Vesicular Monoamine Transporter (VMAT2), neurotransmitter transporter, Slc18a2 (gene 25549) (Q01827 whole entry, looked up): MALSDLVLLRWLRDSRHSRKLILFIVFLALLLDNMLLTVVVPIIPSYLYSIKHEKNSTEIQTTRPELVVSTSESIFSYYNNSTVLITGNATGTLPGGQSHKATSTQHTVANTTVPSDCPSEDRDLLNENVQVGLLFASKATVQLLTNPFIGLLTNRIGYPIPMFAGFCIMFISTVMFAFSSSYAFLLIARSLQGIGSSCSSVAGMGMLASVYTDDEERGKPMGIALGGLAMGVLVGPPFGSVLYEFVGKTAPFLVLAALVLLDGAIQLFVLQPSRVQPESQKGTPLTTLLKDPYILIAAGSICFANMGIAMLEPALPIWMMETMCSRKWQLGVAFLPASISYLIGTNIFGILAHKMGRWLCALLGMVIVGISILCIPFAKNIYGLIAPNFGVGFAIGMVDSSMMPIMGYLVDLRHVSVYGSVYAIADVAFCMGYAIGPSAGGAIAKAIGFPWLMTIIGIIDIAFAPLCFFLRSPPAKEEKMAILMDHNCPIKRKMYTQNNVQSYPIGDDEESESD
Sequence of human Dopamine Transporter (DAT), SLC6A3 (gene 6531) (Q01959 whole entry, looked up): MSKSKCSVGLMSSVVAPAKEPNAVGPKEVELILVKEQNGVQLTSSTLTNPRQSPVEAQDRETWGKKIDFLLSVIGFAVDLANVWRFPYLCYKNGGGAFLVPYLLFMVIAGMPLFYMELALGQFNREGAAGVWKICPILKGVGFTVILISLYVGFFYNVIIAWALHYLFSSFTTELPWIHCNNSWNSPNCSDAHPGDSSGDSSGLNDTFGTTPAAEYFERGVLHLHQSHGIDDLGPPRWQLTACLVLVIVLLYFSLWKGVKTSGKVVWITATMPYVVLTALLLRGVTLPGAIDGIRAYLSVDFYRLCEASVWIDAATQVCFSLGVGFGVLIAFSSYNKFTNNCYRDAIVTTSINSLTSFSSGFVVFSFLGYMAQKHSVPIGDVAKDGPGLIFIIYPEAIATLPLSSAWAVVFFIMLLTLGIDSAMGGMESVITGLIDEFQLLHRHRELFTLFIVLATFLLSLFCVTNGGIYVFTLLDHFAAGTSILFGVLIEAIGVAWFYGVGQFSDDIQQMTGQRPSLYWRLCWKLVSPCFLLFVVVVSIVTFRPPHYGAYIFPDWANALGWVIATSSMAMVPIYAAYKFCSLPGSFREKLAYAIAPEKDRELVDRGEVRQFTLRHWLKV

For the compound `Cc1nn(-c2cc(NS(C)(=O)=O)c(Cl)cc2Cl)c(=O)n1C(F)F`, the outcome in assay [1], in assay [2], in assay [3], in assay [4] and in assay [5] was inactive.

Turning to `C[Si](Cn1cncn1)(c1ccc(F)cc1)c1ccc(F)cc1`, the AC50 – broadly, the midpoint of the concentration-response curve, whichever way the signal moves – in assay [6] is 9.33 µM (active); in assay [7], 14.1 µM (active); in [8], 2.86 µM (active); in assay [9] it was 13 µM (active). For the same compound, the compound was called inactive in assay [2], in assay [10], in [11], in assay [3], in assay [4] and in assay [5]. The result in [12] and in assay [13] was inactive.

Turning to `O=c1ccc(=O)[nH][nH]1`, the compound was classed as inactive in assay [1], in assay [9], in assay [11], in assay [3], in assay [4] and in [5].

For `CSc1nc(NC(C)C)nc(NC(C)C)n1`, the compound was classed as inactive in assay [7], in [2], in assay [14], in assay [15], in assay [11] and in assay [3]. Further, the call in [4], in assay [5], in assay [12] and in assay [13] was inactive.

Consider `COP(=O)(OC)OC(Br)C(Cl)(Cl)Br` (stereo not given), for which the outcome in assay [2], in assay [14], in assay [15], in assay [9], in assay [10] and in assay [3] was inactive. Further, the outcome in assay [4] and in assay [5] was inactive.

Regarding `CC(C)=CC1C(C(=O)OCN2C(=O)C3=C(CCCC3)C2=O)C1(C)C` (stereo not given), the call in assay [6], in assay [16], in assay [1], in assay [11], in [3] and in [4] was inactive. The outcome in assay [5] was inactive.

Regarding `CCOP(=S)(OCC)Oc1ccc2c(C)c(Cl)c(=O)oc2c1`, the compound was classed as inactive in [2], in [3], in assay [4], in assay [5], in [12] and in assay [18]. The AC50 in [17] is 5 µM (active); in assay [13], 1.67 µM (active).

For `N#CSCSC#N`, the compound was classed as inactive in [2], in assay [4] and in [5]. The AC50 in assay [9] was 11.4 µM (active).

With `CN(C)C(=O)Nc1cccc(C(F)(F)F)c1`, the compound was classed as inactive in assay [2], in assay [11], in [3], in assay [4], in [5] and in assay [12]. Further, in assay [13], the AC50 is 52.6 µM (active).

For the compound `CCCSP(=O)(OCC)Oc1ccc(Br)cc1Cl` (stereo not given), the result in assay [2], in assay [10], in assay [11], in [3], in [4] and in assay [5] was inactive. For the same compound, the compound was classed as inactive in assay [12] and in assay [13]. Also, the AC50 in [9] was 25 µM (active); in [11], 44 µM (active).

For the compound `CCC(CC)Nc1c([N+](=O)[O-])cc(C)c(C)c1[N+](=O)[O-]`, the AC50 in assay [2] was 13.5 µM (active); in assay [9] it was 43.3 µM (active); in assay [10] it was 71.7 µM (active); in [3] it was 82.1 µM (active). The outcome in assay [11], in assay [3], in assay [4] and in assay [5] was inactive.
